Laboratory results taken from PubChem BioAssay AID1159580 (chemical genetic matrix, 2015).
In all, about 5,500 compounds went through this assay and about 2,000 (36%) were called active. Another 18% or so got no clear call; they are omitted. No stated cut-off is given here; in the data, active means normalized growth mostly below about 0.91 (no sharp cut-off); inconclusive means no clear call, values can overlap the other calls; inactive means mostly above about 0.92. The list shows a part of the results.

Test: chemical genetic growth profiling, strain panel (AID 1159580);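 further: tested at 20 µM; growth read once vehicle control cultures reached saturation at 30 °C; 1 = growth at the plate median or of vehicle wells; lower values mean less growth of the strain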
Conditions: growth OD
[1] = S. cerevisiae deletion strains, locus YDR150W, strain NUM1, active compounds read low
[2] = S. cerevisiae deletion strains, locus YGR078C, strain PAC10, active compounds read low
[3] = S. cerevisiae deletion strains, locus YMR307W, strain GAS1, active compounds read low
[4] = S. cerevisiae deletion strains, locus YNL153C, strain GIM3, active compounds read low
[5] = S. cerevisiae deletion strains, locus YNL322C, strain KRE1, active compounds read low
[6] = S. cerevisiae deletion strains, locus YPL241C, strain CIN2, active compounds read low

Measured: normalized growth

CC#CCOC(=O)c1c(C)nc2sc3c(c2c1N)CCC(O)C3 (stereo not given)
inactive: S. cerevisiae deletion strains, locus YAL040C, strain CLN3, active compounds read low 1.06 | S. cerevisiae deletion strains, locus YCL061C, strain MRC1 (second series), active compounds read low 0.993 | [1] 0.987 | S. cerevisiae deletion strains, locus YDR363W, strain ESC2, active compounds read low 1 | S. cerevisiae deletion strains, locus YER002W, strain NOP16, active compounds read low 0.971 | [2] 0.982 | [3] 0.994 | [4] 1.18 | S. cerevisiae deletion strains, locus YNL175C, strain NOP13, active compounds read low 0.955 | S. cerevisiae deletion strains, locus YNL197C, strain WHI3, active compounds read low 0.967 | S. cerevisiae deletion strains, locus YNL224C, strain SQS1, active compounds read low 0.971 | [5] 0.982 | S. cerevisiae deletion strains, locus YOR083W, strain WHI5 (second series), active compounds read low 0.891 | [6] 0.99

CC1(C)CC2C1(O)CCC1(C)C=CC(O)C21CO (stereo not given)
inactive: S. cerevisiae deletion strains, locus YAL013W, strain DEP1, active compounds read low 0.99 | S. cerevisiae deletion strains, locus YBR021W, strain FUR4, active compounds read low 1.01 | S. cerevisiae deletion strains, locus YBR229C, strain ROT2, active compounds read low 0.995 | S. cerevisiae deletion strains, locus YCL029C, strain bik1, active compounds read low 0.975 | S. cerevisiae deletion strains, locus YDL035C, strain GPR1, active compounds read low 0.983 | S. cerevisiae deletion strains, locus YDL074C, strain BRE1, active compounds read low 1.03 | S. cerevisiae deletion strains, locus YDL101C, strain DUN1, active compounds read low 0.998 | S. cerevisiae deletion strains, locus YDL134C, strain PPH21, active compounds read low 0.998 | S. cerevisiae deletion strains, locus YDL185W, strain tfp1, active compounds read low 0.976 | S. cerevisiae deletion strains, locus YDL192W, strain arf1, active compounds read low 0.979 | S. cerevisiae deletion strains, locus YDR101C, strain arx1, active compounds read low 1 | [1] 0.987 | S. cerevisiae deletion strains, locus YDR162C, strain NBP2, active compounds read low 1.03 | S. cerevisiae deletion strains, locus YDR318W, strain mcm21, active compounds read low 0.975 | S. cerevisiae deletion strains, locus YDR388W, active compounds read low 0.993 | S. cerevisiae deletion strains, locus YDR502C, strain sam2, active compounds read low 1.01 | S. cerevisiae deletion strains, locus YEL061C, strain CIN8, active compounds read low 0.992 | S. cerevisiae deletion strains, locus YER110C, active compounds read low 0.959 | S. cerevisiae deletion strains, locus YER155C, strain BEM2, active compounds read low 0.995 | S. cerevisiae deletion strains, locus YER167W, strain BCK2, active compounds read low 0.982 | S. cerevisiae deletion strains, locus YGL078C, strain dbp3, active compounds read low 0.994 | S. cerevisiae deletion strains, locus YGL086W, strain mad1, active compounds read low 0.969 | S. cerevisiae deletion strains, locus YGL248W, strain PDE1, active compounds read low 0.993 | [2] 1.03 | S. cerevisiae deletion strains, locus YGR135W, strain pre9, active compounds read low 1.02 | S. cerevisiae deletion strains, locus YGR229C, strain SMI1, active compounds read low 1.03 | S. cerevisiae deletion strains, locus YGR252W, strain gcn5, active compounds read low 0.995 | S. cerevisiae deletion strains, locus YHR030C, strain SLT2, active compounds read low 0.982 | S. cerevisiae deletion strains, locus YHR079C, strain IRE1 (second series), active compounds read low 0.988 | S. cerevisiae deletion strains, locus YHR094C, strain hxt1, active compounds read low 0.98 | S. cerevisiae deletion strains, locus YHR129C, strain ARP1, active compounds read low 0.997 | S. cerevisiae deletion strains, locus YHR200W, strain rpn10, active compounds read low 0.984 | S. cerevisiae deletion strains, locus YIL066C, strain RNR3, active compounds read low 0.992 | S. cerevisiae deletion strains, locus YIL073C, strain SPO22, active compounds read low 0.873 | S. cerevisiae deletion strains, locus YIL125W, strain kgd1, active compounds read low 0.976 | S. cerevisiae deletion strains, locus YIR030C, strain dcg1, active compounds read low 0.99 | S. cerevisiae deletion strains, locus YJL095W, strain BCK1, active compounds read low 1.04 | S. cerevisiae deletion strains, locus YJL134W, strain LCB3, active compounds read low 0.992 | S. cerevisiae deletion strains, locus YJL168C, strain set2, active compounds read low 0.989 | S. cerevisiae deletion strains, locus YJL187C, strain SWE1 (second series), active compounds read low 1 | S. cerevisiae deletion strains, locus YJR043C, strain POL32, active compounds read low 0.994 | S. cerevisiae deletion strains, locus YJR075W, strain HOC1, active compounds read low 0.988 | S. cerevisiae deletion strains, locus YKL009W, strain mrt4, active compounds read low 0.95 | S. cerevisiae deletion strains, locus YKL068W, active compounds read low 0.98 | S. cerevisiae deletion strains, locus YKL085W, strain MDH1 (second series), active compounds read low 0.976 | S. cerevisiae deletion strains, locus YKL085W, strain MDH1, active compounds read low 0.976 | S. cerevisiae deletion strains, locus YKL190W, strain CNB1, active compounds read low 0.999 | S. cerevisiae deletion strains, locus YKR001C, strain vps1, active compounds read low 1 | S. cerevisiae deletion strains, locus YLR039C, strain RIC1, active compounds read low 0.945 | S. cerevisiae deletion strains, locus YLR058C, strain SHM2, active compounds read low 0.983 | S. cerevisiae deletion strains, locus YLR102C, strain apc9, active compounds read low 0.987 | S. cerevisiae deletion strains, locus YLR262C, strain YPT6, active compounds read low 0.936 | S. cerevisiae deletion strains, locus YLR268W, strain sec22, active compounds read low 1.02 | S. cerevisiae deletion strains, locus YLR330W, strain CHS5, active compounds read low 0.984 | S. cerevisiae deletion strains, locus YLR342W, strain FKS1 (second series), active compounds read low 0.994 | S. cerevisiae deletion strains, locus YLR371W, strain rom2, active compounds read low 0.969 | S. cerevisiae deletion strains, locus YLR418C, strain cdc73, active compounds read low 1.06 | S. cerevisiae deletion strains, locus YML016C, strain PPZ1, active compounds read low 0.994 | S. cerevisiae deletion strains, locus YML032C, strain rad52, active compounds read low 1.09 | S. cerevisiae deletion strains, locus YML124C, strain tub3, active compounds read low 0.988 | S. cerevisiae deletion strains, locus YMR078C, strain ctf18, active compounds read low 0.985 | S. cerevisiae deletion strains, locus YMR223W, strain ubp8, active compounds read low 0.977 | S. cerevisiae deletion strains, locus YMR263W, strain SAP30, active compounds read low 1.01 | [3] 1.08 | S. cerevisiae deletion strains, locus YNL067W, strain RPL9B, active compounds read low 1.03 | S. cerevisiae deletion strains, locus YNL128W, strain TEP1, active compounds read low 0.996 | [4] 1.03 | S. cerevisiae deletion strains, locus YNL233W, strain BNI4, active compounds read low 1.04 | S. cerevisiae deletion strains, locus YNL250W, strain rad50, active compounds read low 0.973 | S. cerevisiae deletion strains, locus YNL271C, strain bni1, active compounds read low 0.973 | S. cerevisiae deletion strains, locus YNL298W, strain CLA4, active compounds read low 0.977 | S. cerevisiae deletion strains, locus YNL307C, strain MCK1, active compounds read low 0.999 | [5] 0.981 | S. cerevisiae deletion strains, locus YNR052C, strain pop2, active compounds read low 0.963 | S. cerevisiae deletion strains, locus YOL006C, strain TOP1, active compounds read low 1.03 | S. cerevisiae deletion strains, locus YOL012C, strain htz1 1.26 | S. cerevisiae deletion strains, locus YOL147C, strain pex11, active compounds read low 0.977 | S. cerevisiae deletion strains, locus YOR061W, strain CKA2, active compounds read low 0.997 | S. cerevisiae deletion strains, locus YOR069W, strain VPS5, active compounds read low 0.994 | S. cerevisiae deletion strains, locus YOR136W, strain idh2, active compounds read low 0.984 | S. cerevisiae deletion strains, locus YOR144C, strain elg1, active compounds read low 0.984 | S. cerevisiae deletion strains, locus YOR184W, strain ser1, active compounds read low 0.965 | S. cerevisiae deletion strains, locus YOR316C, strain cot1, active compounds read low 0.991 | S. cerevisiae deletion strains, locus YPL055C, strain LGE1, active compounds read low 1.03 | [6] 0.991 | S. cerevisiae deletion strains, locus YPR119W, strain clb2, active compounds read low 0.988 | S. cerevisiae deletion strains, locus YPR141C, strain kar3, active compounds read low 0.982 | S. cerevisiae deletion strains, locus YPR163C, strain tif3, active compounds read low 0.972 | S. cerevisiae deletion strains, locus YPR167C, strain met16, active compounds read low 0.994 | S. cerevisiae deletion strains, strain wtn01, active compounds read low 1.02 | S. cerevisiae strains, strain wild type, active compounds read low 0.993
